Assay results published in PubChem BioAssay (NCATS).
Results filed as inconclusive are left out. Activity calls are given as the source filed them. Unless noted, calls come from the whole dose curve; as a rule, active = well fitted curve in either direction with a large enough effect (not every such curve was filed as active); inconclusive = small, poorly fitted or top-dose-only effect, or another doubt; inactive = flat fitted curve, though single readings scatter.

Legend:
[1] = biological target: Lysosomal acid glucosylceramidase (Homo sapiens) (UniProt P04062); test: Glucocerebrosidase-p2 (AID 348; in the data active = potency below about 10 µM; note: potency is the fitted concentration of half-maximal effect); conditions: purified GBA, blue fluorogenic substrate, 40 min
Lysosomal acid glucosylceramidase (Homo sapiens), sequence (P04062 whole entry, looked up): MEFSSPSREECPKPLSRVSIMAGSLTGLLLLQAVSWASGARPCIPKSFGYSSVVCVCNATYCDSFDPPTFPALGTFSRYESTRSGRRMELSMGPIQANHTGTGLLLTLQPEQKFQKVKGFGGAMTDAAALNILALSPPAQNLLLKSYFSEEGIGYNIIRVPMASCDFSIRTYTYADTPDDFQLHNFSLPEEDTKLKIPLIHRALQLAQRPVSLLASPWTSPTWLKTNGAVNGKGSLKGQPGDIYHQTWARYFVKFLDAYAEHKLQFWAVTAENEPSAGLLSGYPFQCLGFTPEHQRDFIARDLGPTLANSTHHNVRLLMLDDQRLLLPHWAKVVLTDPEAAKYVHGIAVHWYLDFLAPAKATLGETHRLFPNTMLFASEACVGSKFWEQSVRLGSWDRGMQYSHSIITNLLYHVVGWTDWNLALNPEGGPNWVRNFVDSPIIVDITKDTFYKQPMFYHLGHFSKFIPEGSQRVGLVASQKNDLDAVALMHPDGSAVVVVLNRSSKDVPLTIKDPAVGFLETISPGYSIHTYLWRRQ
Method in brief: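 Normal human glucocerebrosidase (0.2 nM) with blue fluorogenic substrate (80 uM final) in citrate/phosphate pH 5.9 with 10mM sodium taurocholate, 0.01% tween-20; 40 min RT, NaOH/glycine stop; fluorescence Ex 365/Em 440; AC50 from a titration from 0.6 nM upwards.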

[2] = AP1 Signaling Pathway (AID 357); conditions: ME-180 AP-1-bla reporter, EGF-induced, beta-lactamase ratio, 5 h; at 7.69 µM (top of the series) unless noted;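 note: ME-180 reporter cells stimulated with EGF at its EC50 level; % is set by controls: 0 for no effect and ±100 for the full control effect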
Method in brief: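 AP-1-bla ME-180 cells, Opti-MEM + 0.5% dialyzed FBS, plated overnight 37 °C. Cpd titration + EC50 EGF, 5 h 37 °C. CCF4 2.5 h RT; ex 405, em 460/530 ratio → %activity, AC50.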

[3] = biological target: Cytochrome P450 1A2 (Homo sapiens) (UniProt P05177); test: p450-cyp1a2 (AID 410; calls by dose curve; note: potency is the fitted concentration of half-maximal effect); conditions: recombinant CYP1A2, luciferin-ME demethylation, luminescence; series mostly up to 57 µM
Cytochrome P450 1A2 (Homo sapiens), sequence (P05177 whole entry, looked up): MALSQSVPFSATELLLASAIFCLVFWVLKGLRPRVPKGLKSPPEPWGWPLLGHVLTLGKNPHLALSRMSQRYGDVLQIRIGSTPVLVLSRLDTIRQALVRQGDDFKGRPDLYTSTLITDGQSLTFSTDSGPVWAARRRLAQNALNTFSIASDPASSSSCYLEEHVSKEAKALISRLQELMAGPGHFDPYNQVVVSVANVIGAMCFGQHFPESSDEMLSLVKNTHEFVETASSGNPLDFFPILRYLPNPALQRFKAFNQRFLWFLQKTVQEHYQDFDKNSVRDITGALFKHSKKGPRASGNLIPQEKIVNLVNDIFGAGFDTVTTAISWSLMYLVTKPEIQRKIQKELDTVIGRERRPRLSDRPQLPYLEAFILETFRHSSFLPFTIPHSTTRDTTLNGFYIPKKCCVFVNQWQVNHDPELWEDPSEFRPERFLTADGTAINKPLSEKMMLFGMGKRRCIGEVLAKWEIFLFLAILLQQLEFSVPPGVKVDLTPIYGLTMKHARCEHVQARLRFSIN
Method in brief: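 Read-out is luminescence from luciferin produced by CYP1A2 demethylation of Luciferin-ME (100uM, at Km). Detection reagent stopped the 60 min NADPH-dependent reaction; signals were normalized to 57 uM furafylline.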

[4] = Stat Signaling Pathway (AID 446); conditions: ME-180 SIE beta-lactamase reporter, IL-6 stimulated, 5 h; at 7.69 µM (top of the series) unless noted;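 note: ME-180 cervical cancer cells given 40 pM IL-6 alongside compound; SIE-controlled beta-lactamase reporter measured as 460/530 nm FRET emission ratio; % is set by controls: 0 for no effect and ±100 for the full control effect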
Method in brief: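 Compound effects on IL-6-induced STAT reporter activity were measured in ME-180 cells. After overnight culture, cells were co-treated with 40 pM IL-6 for 5 hrs before beta-lactamase substrate loading at room temperature.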

[5] = biological target: Glucocorticoid receptor (Homo sapiens) (UniProt P04150); test: GR-GFP Redistribution (AID 450;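 active = compounds whose dose series gives a full or clear partial fitted curve of increased nuclear translocation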; note: potency is the fitted concentration of half-maximal effect); conditions: U2OS GR-GFP nuclear translocation, laser cytometry, 2 h
Glucocorticoid receptor (Homo sapiens), sequence (P04150 whole entry, looked up, the tested form may be a part): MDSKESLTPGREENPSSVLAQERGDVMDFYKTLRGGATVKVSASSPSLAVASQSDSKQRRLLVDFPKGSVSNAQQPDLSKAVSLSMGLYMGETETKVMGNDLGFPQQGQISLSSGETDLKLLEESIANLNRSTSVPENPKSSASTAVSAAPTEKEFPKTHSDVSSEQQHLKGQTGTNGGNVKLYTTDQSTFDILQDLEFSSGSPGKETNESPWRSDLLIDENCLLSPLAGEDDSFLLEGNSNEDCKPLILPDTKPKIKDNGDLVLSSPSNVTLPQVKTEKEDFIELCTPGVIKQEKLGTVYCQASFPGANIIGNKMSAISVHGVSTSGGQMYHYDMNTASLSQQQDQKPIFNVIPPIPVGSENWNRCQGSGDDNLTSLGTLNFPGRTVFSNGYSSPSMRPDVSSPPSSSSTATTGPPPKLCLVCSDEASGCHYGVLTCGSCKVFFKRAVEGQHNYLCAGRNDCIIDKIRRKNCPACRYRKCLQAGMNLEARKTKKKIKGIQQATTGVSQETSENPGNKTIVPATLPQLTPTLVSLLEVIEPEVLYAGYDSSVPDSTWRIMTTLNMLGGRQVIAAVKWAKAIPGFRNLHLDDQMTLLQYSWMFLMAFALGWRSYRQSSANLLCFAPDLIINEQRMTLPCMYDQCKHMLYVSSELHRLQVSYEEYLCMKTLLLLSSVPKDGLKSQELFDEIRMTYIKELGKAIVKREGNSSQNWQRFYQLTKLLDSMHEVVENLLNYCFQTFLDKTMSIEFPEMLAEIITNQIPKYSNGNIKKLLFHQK

[6] = biological target: Glucocorticoid receptor (Homo sapiens) (UniProt P04150); test: GR-EFC Redistribution (AID 451; calls by dose curve; note: potency is the fitted concentration of half-maximal effect); conditions: CHO-K1 GR-EFC translocation, beta-gal luminescence, 2 h
Method in brief: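 CHO-K1 cells expressing nuclear EA and GR-ED fragments of b-gal; compounds titrated up to 46 uM final, 2 h at 37 C. GR nuclear translocation read as complemented b-gal luminescence after 1 h RT detection.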

[7] = biological target: Mitogen-activated protein kinase 10 (Mus musculus) (UniProt Q61831); test: JNK3 AlphaScreen Assay (AID 530); conditions: JNK3 lysate, c-Jun phosphorylation; series mostly up to 57.1 µM;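 note: kinase came from lysate of stimulated human HepG2 cells; signal reports phosphorylation of biotinylated GST-cJun 1-79 at Ser73 with 10 µM ATP; % is set by controls: 0 for no effect and ±100 for the full control effect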
Method in brief: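 HepG2 lysate (IL-1b/TNFa pre-activated) + biotin-GST-cJun 1-79 + anti-pSer73 cJun; cpd titration, 15 min RT; ATP 10 uM start; Tris pH 7.6, MgCl2, DTT, vanadate; beads in EDTA buffer; AlphaScreen.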

[8] = biological target: 3',5'-cyclic-AMP phosphodiesterase 4B (Homo sapiens) (UniProt Q07343); test: qHTS Assay for Inhibitors of PDE-IV (AID 607; active = well fitted activation curve with a large enough effect in the main read-out, with a control signal flat, not every such curve was filed as active; note: % of control where 0% means no effect); conditions: HEK293 ACTOne CNG channel cells, membrane potential fluorescence; series mostly up to 22.9 µM
3',5'-cyclic-AMP phosphodiesterase 4B (Homo sapiens), sequence (Q07343 whole entry, looked up): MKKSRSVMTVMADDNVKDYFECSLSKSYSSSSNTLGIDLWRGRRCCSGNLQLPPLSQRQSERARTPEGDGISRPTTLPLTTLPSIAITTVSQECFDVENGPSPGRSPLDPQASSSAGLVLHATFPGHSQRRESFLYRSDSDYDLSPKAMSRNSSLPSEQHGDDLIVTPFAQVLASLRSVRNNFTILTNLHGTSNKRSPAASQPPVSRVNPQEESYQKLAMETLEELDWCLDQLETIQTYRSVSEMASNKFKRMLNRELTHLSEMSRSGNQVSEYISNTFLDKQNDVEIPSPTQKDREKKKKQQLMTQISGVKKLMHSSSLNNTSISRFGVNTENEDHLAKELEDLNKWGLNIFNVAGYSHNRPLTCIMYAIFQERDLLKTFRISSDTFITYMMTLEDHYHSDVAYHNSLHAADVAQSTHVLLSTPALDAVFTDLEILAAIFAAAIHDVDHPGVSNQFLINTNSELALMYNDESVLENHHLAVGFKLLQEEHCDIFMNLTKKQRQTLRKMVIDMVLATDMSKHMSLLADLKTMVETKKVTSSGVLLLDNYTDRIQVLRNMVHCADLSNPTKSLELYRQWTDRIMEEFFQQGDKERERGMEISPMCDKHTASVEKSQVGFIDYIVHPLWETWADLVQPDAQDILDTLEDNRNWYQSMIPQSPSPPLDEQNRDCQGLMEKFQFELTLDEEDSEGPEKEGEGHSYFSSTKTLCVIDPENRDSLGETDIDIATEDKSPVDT
Method in brief: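 ACTOne HEK293 cells carry a modified cAMP-gated CNG channel and express endogenous PDE4; plated 1000 cells/well, compounds up to 22.9 uM final. Membrane-potential dye fluorescence (ex 535/em 590) was read; parental cells received 10 uM forskolin + 100 uM RO 20-1724.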

[9] = biological target: Cytochrome P450 3A4 (Homo sapiens) (UniProt P08684); test: qHTS Assay for Inhibitors and Substrates of Cytochrome P450 3A4 (AID 884; active = well fitted curve in the direction sought with a large enough effect; an effect the other way counts as inactive or inconclusive; note: potency is the fitted concentration of half-maximal effect; nearly all actives have a fitted effect of over 50% in size); conditions: recombinant CYP3A4, Luciferin-PPXE luminescence; series mostly up to 57.1 µM
Cytochrome P450 3A4 (Homo sapiens), sequence (P08684 whole entry, looked up): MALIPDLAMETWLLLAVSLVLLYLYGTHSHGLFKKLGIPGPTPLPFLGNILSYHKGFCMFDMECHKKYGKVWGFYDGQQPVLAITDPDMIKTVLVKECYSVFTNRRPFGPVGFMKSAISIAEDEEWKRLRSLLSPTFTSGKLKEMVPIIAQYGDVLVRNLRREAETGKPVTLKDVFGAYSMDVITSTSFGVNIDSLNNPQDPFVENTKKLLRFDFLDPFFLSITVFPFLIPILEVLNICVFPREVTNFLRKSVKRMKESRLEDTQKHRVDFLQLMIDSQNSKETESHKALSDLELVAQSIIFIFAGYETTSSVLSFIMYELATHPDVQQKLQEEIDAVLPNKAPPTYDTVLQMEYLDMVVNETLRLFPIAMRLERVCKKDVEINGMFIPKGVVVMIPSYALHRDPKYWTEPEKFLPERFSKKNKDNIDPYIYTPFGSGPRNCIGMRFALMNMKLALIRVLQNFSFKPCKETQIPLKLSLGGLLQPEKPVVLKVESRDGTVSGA
Method in brief: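 Luminescent readout of luciferin produced by CYP3A4 (20 nM) dealkylation of Luciferin-PPXE, 25 uM (its KM). NADPH-driven reaction ran 60 min at RT after 10 min compound preincubation; data scaled to 57 uM ketoconazole as 100% inhibition.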

[10] = biological target: Cytochrome P450 3A4 (Homo sapiens) (UniProt P08684); test: qHTS Assay for Activators of Cytochrome P450 3A4 (AID 885; active = well fitted curve in the direction sought with a large enough effect; an effect the other way counts as inactive or inconclusive; note: nearly all actives have a fitted effect of over 65% in size; note: potency is the fitted concentration of half-maximal effect); conditions: recombinant CYP3A4, Luciferin-PPXE luminescence, 60 min; series mostly up to 57.1 µM
Method in brief: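 CYP3A4 activity: Luciferin-PPXE O-dealkylation, 25uM substrate, 200mM KPO4, RT throughout. Read-out is luciferase luminescence; higher values reflect activation.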

[11] = Confirmation and Secondary Assay for Modulators of Hemoglobin Beta Chain Splicing at IVS2 654 locus (AID 910; active = well fitted curve in the direction sought with a large enough effect; an effect the other way counts as inactive or inconclusive;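 note: HeLa cells stably carrying EGFP split by mutant beta-globin IVS2-654 intron; % of control where 0% means no effect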); conditions: HeLa EGFP-654 splicing reporter, GFP fluorescence, 48 h; series mostly up to 38.3 µM
Method in brief: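 HeLa cells stably expressing EGFP interrupted by β-globin IVS2-654 intron, seeded overnight in Opti-MEM/2% FCS, then treated 2 days at 37 °C. Restored splicing read as total peak GFP intensity per well by laser scanning cytometry (488 nm excitation, 500–520 nm emission); 500 nM antisense PNA as control.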

[12] = Confirmation and Secondary Assay for Modulators of Hemoglobin Beta Chain Splicing at IVS2 705 locus (AID 930; active = well fitted curve in the direction sought with a large enough effect; an effect the other way counts as inactive or inconclusive;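 note: HeLa cells stably expressing the EGFP-705 splicing reporter; GFP fluorescence per well restored by corrected splicing of the IVS2-705 intron in EGFP; % of control where 0% means no effect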); conditions: HeLa EGFP-705 splicing reporter, GFP fluorescence, 48 h; series mostly up to 38.3 µM
Method in brief: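 HeLa cells stably carrying EGFP interrupted by mutant beta-globin intron 2 (IVS2-705) treated 2 days at 37C with compound; 500 nM antisense PNA as control. Correct splicing read as total peak GFP intensity per well by laser-scanning cytometry.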

[13] = qHTS Assay for Lipid Storage Modulators (AID 1519; calls by dose curve); conditions: Drosophila S3 cells, BODIPY lipid droplet/cell ratio, laser cytometry, cells loaded with oleic acid; for activity change, negative = inhibition: at 57.5 µM (top of the series)
Method in brief: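 Cells seeded at 5,000 per well were treated with compounds over a concentration series and loaded with oleic acid (400 uM, as added). Lipid droplet fluorescence (488 nm excitation, 500-530 nm channel) was read by laser-scanning cytometry and normalized to 20 uM Triacsin C.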

[14] = biological target: Tyrosyl-DNA phosphodiesterase 1 (Homo sapiens) (UniProt Q9NUW8); test: Confirmation Assay for Inhibitors of Tyrosyl-DNA Phosphodiesterase (TDP1) (AID 489007; active = well fitted curve in the direction sought with a large enough effect; an effect the other way counts as inactive or inconclusive; note: potency is the fitted concentration of half-maximal effect; nearly all actives have a fitted effect of over 40% in size); conditions: recombinant human TDP1 enzymatic activity, dose-response
Tyrosyl-DNA phosphodiesterase 1 (Homo sapiens), sequence (Q9NUW8 whole entry, looked up): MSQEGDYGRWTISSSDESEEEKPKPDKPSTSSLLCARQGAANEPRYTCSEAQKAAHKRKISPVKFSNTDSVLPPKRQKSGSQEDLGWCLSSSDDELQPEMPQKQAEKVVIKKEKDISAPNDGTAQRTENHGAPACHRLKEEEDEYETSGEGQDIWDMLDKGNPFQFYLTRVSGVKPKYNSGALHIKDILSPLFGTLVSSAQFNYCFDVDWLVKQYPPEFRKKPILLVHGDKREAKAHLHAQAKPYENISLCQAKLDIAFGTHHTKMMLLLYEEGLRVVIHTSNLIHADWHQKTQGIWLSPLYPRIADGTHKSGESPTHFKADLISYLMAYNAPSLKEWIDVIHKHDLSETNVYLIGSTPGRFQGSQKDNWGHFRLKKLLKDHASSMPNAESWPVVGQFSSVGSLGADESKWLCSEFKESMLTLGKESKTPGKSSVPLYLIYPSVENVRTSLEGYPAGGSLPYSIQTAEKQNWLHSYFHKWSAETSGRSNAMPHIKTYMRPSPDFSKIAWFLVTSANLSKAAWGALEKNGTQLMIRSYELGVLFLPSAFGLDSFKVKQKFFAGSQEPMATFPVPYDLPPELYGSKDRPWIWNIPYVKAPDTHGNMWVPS
Method in brief: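 Loss of AlphaScreen signal reports Tdp1 cleavage of a dual-labelled DNA substrate. Conditions: 1 nM E. coli-derived enzyme, 15 nM substrate, 15 min compound preincubation, 5 min reaction, 10 min bead incubation, all at room temperature.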

[15] = Primary qHTS for small molecule stabilizers of the endoplasmic reticulum resident proteome: Secreted ER Calcium Modulated Protein (SERCaMP) assay (AID 1508630; active = well fitted curve in the direction sought with a large enough effect; an effect the other way counts as inactive or inconclusive; note: % is set by controls: 0 for no effect and ±100 for the full control effect); conditions: SH-SY5Y GLuc-SERCaMP (Gaussia luciferase released on ER calcium loss) secretion, thapsigargin, luminescence; series mostly up to 38.4 µM
Method in brief: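 The SH-SY5Y reporter protocol was run at 3 concentrations up to 38.3 uM (primary) or 11 concentrations (follow-up): 16 h compound, 100 nM thapsigargin for 4 h, then extracellular luciferase luminescence.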

[16] = NFAT Signaling Pathway (AID 444); conditions: Jurkat NFAT-bla M1, carbachol, beta-lactamase ratio, 5 h; at 7.69 µM (top of the series) unless noted
Method in brief: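 Jurkat cells with NFAT-driven β-lactamase reporter and co-expressed M1 receptor, stimulated with carbachol (final 1 uM, ~EC50), compound titration, 5 h at 37 °C. CCF4 loaded 1 h at RT; 460/530 nm ratio gave %activity and AC50.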

[17] = qHTS Assay for Identification of Small Molecule Agonists for Hypoxia Response Element Signaling Pathway (AID 914; active = well fitted activation curve with a large enough effect in the signal ratio, with a control signal flat, not every such curve was filed as active; the % refers to the signal ratio; note: potency is the fitted concentration of half-maximal effect; for activation: % of control where 0% means no effect); conditions: ME-180 (cervical carcinoma) HRE-bla reporter, beta-lactamase ratio, CoCl2, 17 h; activation: stronger effect = higher value
Method in brief: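 HRE-bla ME-180 cells with beta-lactamase reporter under hypoxia response element, compounds with EC50 CoCl2 for 17 hours at 37 C. CCF4 substrate, 460nm/530nm emission ratio gave %Activity; AC50 from titration series.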

[18] = measured here: cell count channel max response
[19] = measured here: lipid channel max response

Cc1ccccc1-c1cncnc1N(C)Cc1ccco1
-7.61%: max response [13, 18]
2.41%: max response [13, 19]
inactive: Potency [1] > 11.4 µM | activity change, negative = inhibition [2] -3.79% | activity, negative = inhibition [4] 11.8% | Potency [5] > 46 µM | Potency [6] > 46 µM | outcome [7] | Potency [8] | Potency [10] | outcome [11] | outcome [12] | activity change, negative = inhibition [13] 8.25% | Potency [15]
active: Potency [3] 15.8 µM | Potency [9] 1.58 µM | Potency [14] 3.16 µM

CC(=O)N1CCC[C@@]2(CCN(Cc3cc(C(F)(F)F)cc(C(F)(F)F)c3)C2)C1
18.9%: max response [13, 19]
8.88%: max response [13, 18]
inactive: Potency [1] > 11.4 µM | activity change, negative = inhibition [2] -5.47% | activity change, negative = inhibition [16] 20.4% | activity, negative = inhibition [4] -6.41% | Potency [6] > 46 µM | Potency [8] | activity change, negative = inhibition [13] 5.56% | Potency [15]

O=C(Nc1ccccc1)N1CCC2(CC1)CCN(C(=O)c1ccncc1)CC2
27.7%: max response [13, 19]
inactive: Potency [1] > 11.4 µM | activity change, negative = inhibition [2] -8.86% | activity change, negative = inhibition [16] -7.39% | activity, negative = inhibition [4] 2.23% | Potency [6] > 46 µM | outcome [7] | Potency [8] | activity change, negative = inhibition [13] 7.6% | Potency [15]
12.3%: max response [13, 18]

O=C(c1csnn1)N1CCC2(CC1)CCN(c1ncccn1)CC2
6.88%: max response [13, 19]
-0.155%: max response [13, 18]
inactive: Potency [1] > 11.4 µM | activity change, negative = inhibition [2] -14.3% | activity change, negative = inhibition [16] 1.39% | activity, negative = inhibition [4] -5.07% | Potency [6] > 46 µM | outcome [7] | Potency [8] | activity change, negative = inhibition [13] 4.97% | Potency [15]

O=C(Oc1ccccc1)N1CCC2(CC1)CCN(c1ncccn1)CC2
inactive: Potency [1] > 11.4 µM | activity change, negative = inhibition [2] 3.96% | activity change, negative = inhibition [16] -8.96% | activity, negative = inhibition [4] -1.88% | Potency [6] > 46 µM | outcome [7] | Potency [8] | activation [17] 2.8% | activity change, negative = inhibition [13] 2.83% | Potency [15]
-3.54%: max response [13, 18]
1.32%: max response [13, 19]
active: Potency [10] 6.31 µM

O=C(Nc1ccccc1)N1CCC2(CC1)CCN(C(=O)c1cnccn1)CC2
7.98%: max response [13, 18]
21.7%: max response [13, 19]
inactive: Potency [1] > 11.4 µM | activity change, negative = inhibition [2] -8.59% | activity change, negative = inhibition [16] 11.9% | Potency [6] > 46 µM | outcome [7] | Potency [8] | activity change, negative = inhibition [13] 6.14% | Potency [15]

O=c1c(-c2cc(F)cc(F)c2)nc2cnc(N3CCOCC3)nc2n1C1CC1
9.59%: max response [13, 18]
active: Potency [17] 1.58 µM
inactive: Potency [1] > 11.4 µM | activity change, negative = inhibition [2] 7.91% | activity change, negative = inhibition [16] 6.75% | Potency [5] > 9.22 µM | Potency [6] > 46 µM | outcome [7] | activity change, negative = inhibition [13] 0.7% | Potency [15]
11.7%: max response [13, 19]
